# The campaign covered roughly 310,000 compounds. About 14,000 (4.5%) showed an effect of 50% or more. Effects have a minus sign here. Only a selection was taken, and strong results are over-represented in it overall.
# Molecular target: human ether-à-go-go-related gene (hERG) potassium channel (human, UniProt Q12809)
# Experiment: primary screen, population patch clamp on CHO cells stably expressing hERG; higher = less effect of the substance
# 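Note: peak tail current of the secondary pulse compared with the same well before compound.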
# human ether-à-go-go-related gene (hERG) potassium channel, sequence (Q12809 whole entry, looked up): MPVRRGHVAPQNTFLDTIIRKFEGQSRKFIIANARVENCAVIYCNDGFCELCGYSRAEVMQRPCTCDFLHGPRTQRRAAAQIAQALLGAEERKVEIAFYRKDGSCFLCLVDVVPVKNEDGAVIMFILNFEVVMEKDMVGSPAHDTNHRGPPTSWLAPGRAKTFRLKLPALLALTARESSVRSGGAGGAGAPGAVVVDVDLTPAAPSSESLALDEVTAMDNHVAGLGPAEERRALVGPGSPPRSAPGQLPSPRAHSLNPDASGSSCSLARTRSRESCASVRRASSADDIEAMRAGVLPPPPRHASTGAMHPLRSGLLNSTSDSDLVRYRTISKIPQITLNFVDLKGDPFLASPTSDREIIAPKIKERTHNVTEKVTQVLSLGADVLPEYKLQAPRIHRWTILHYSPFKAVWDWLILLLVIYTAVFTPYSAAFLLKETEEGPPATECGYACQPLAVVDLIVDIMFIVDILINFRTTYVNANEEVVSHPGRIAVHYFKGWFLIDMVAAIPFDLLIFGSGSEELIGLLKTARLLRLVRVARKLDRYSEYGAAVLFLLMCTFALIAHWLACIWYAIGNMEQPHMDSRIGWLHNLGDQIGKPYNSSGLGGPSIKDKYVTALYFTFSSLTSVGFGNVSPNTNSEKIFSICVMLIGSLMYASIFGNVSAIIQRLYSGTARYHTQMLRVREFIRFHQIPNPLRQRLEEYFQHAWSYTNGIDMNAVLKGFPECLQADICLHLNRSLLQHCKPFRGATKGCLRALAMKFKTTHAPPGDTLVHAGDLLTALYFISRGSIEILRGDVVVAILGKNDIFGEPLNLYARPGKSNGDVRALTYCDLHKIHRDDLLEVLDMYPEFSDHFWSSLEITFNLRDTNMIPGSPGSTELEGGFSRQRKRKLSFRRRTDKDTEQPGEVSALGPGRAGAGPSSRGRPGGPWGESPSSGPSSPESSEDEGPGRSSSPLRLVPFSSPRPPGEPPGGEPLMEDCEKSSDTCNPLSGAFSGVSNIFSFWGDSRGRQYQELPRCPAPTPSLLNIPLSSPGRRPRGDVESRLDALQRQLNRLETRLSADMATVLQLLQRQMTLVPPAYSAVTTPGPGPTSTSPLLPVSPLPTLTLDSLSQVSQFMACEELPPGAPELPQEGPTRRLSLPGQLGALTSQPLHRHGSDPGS
row,Compound,"hERG current change (%, negative = inhibition) at 10uM"
1,Cc1cccc(C(=O)Oc2csc(=S)n2C(=O)c2cccc(C)c2)c1,6.76%
2,Cc1cc(C(=O)N/N=C/c2sccc2C)no1,17.2%
3,O=C(CCc1ccccc1)Nc1ccnn1C1CCN(Cc2ccc(OCCO)cc2)CC1,-65.3%
4,Cn1ccnc1SCCNC(=O)CCc1nnc(CCc2ccccc2)o1,-10.2%
5,Cl.OC(CN1CCOCC1)CN(c1ccccc1)c1ccccc1 (stereo not drawn),-28.5%
6,COc1ccccc1CCNC(=O)C1CCN(C(=O)/C=C/c2ccccc2)CC1,-13.8%
7,COc1ccc(NC2(c3ccccc3)OC(=O)c3ccccc32)cc1 (stereo not drawn),1.2%
8,CCn1c(SCc2ccc(Cl)cc2)nnc1-c1ccccc1,-44.4%
9,O=[N+]([O-])c1ccc(OCC(O)CN(C2CCCCC2)C2CCCCC2)cc1 (stereo not drawn),-75.8%
10,CCCCN(C)C(=O)c1nc2ccccn2c1CN1CCN(c2ccccn2)CC1,-7.16%
11,COc1cccc(CNn2c(-c3cccc(C)c3)nc3ccccc3c2=O)c1,-9.77%
12,CCc1ccc(N2C(=O)NC(=O)C(CCc3ccncc3)(CCc3ccncc3)C2=O)cc1,-69.9%
13,COc1cc(Cl)c(C)cc1NC(=O)CSc1ccccc1,5.58%
14,O=C(NC1CCCCC1)c1cc([N+](=O)[O-])ccc1N1CCCC1,-0.526%
15,CCCCc1ccc(NC(=O)OC)cc1,-9.08%
16,Cl.Fc1ccc(COc2ccccc2CNCc2ccncc2)cc1,-32.6%
17,O=C1NC(Nc2nc3ccccc3s2)(C(F)(F)F)C(=O)N1C1CCCCC1 (stereo not drawn),-6.17%
18,COc1ccccc1/C=C1\SC(=O)N(CC(=O)NCCCn2ccnc2)C1=O,-3.76%
19,Clc1ccc(-c2nnc(SCc3ccon3)o2)c(Cl)c1,-33.9%
20,CCN(C1CCS(=O)(=O)C1)S(=O)(=O)c1cccs1 (stereo not drawn),14.8%
21,CC1CCCN(CCCNC(=O)c2ccc(CS(=O)(=O)Cc3cccc(Cl)c3)o2)C1 (stereo not drawn),-40.7%
22,CCCNC(=S)N1CCN(c2nc(-c3ccc(C)cc3)cs2)CC1,5.6%
23,CCC1Oc2ccc(C)cc2N(CC(=O)NCCCN2CCCCC2C)C1=O (stereo not drawn),3.15%
24,COc1ccc(NC(=S)N2CCN(S(C)(=O)=O)CC2)cc1OC,4.68%

row,Compound,"hERG current change (%, negative = inhibition) at 10uM"
1,O=C(NCCNc1ccc2ccccc2c1)c1cccn2c(=O)c3sccc3nc12,-6.94%
2,Cc1nn(CC(=O)Nc2ccc3c(c2)nc(CN2CCCC2)n3C)c(=O)c2ccccc12,-13.4%
3,Cn1c(-c2ccc(F)cc2)cnc1SCC(=O)N1CCCc2ccccc21,-24.8%
4,O=C(Nc1ccc(Cl)cc1)N1CCCN(c2ccc(C(F)(F)F)cc2[N+](=O)[O-])CC1,4.29%
5,CC(CCc1ccccc1)OS(N)(=O)=O (stereo not drawn),8.74%
6,CCCCCCn1c(SCCN2CCOCC2)nc2c1c(=O)[nH]c(=O)n2C,-74.6%
7,Cc1ccc2c(CN3CC(C)CC(C)C3)cc(=O)oc2c1 (stereo not drawn),-2.89%
8,COc1ccc(S(=O)(=O)N2CCN(C3CCN(Cc4ccccc4)CC3)CC2)cc1,-59.4%
9,CCOC(=O)C1(Cc2cccc(OC)c2)CCN(Cc2cccc3cnccc23)CC1,-39.3%
10,CCN(CC)CCn1c(=S)[nH]c2cc(C(=O)NCc3ccc(C)cc3)ccc2c1=O,-57.9%
11,COc1cc2c(cc1OC)CN(c1ccc([N+](=O)[O-])c(C(F)(F)F)c1)CC2,-8.39%
12,Cc1ccccc1NS(=O)(=O)c1ccc2[nH]cc(C(=O)NCCCN3CCOCC3)c(=O)c2c1,14.5%
13,FC(F)(F)c1cnc(N2CCN(C(=S)NCc3ccccc3)CC2)c(Cl)c1,-11.3%
14,O=C(Nc1cc(S(=O)(=O)N2CCOCC2)ccc1N1CCOCC1)c1cnccn1,-42.7%
15,N#Cc1nc(Cc2ccccc2)oc1NCCCn1ccnc1,-31.5%
16,CC(C)Cc1ccc(C(C)C(=O)Nc2ccc(O)cc2)cc1 (stereo not drawn),11.3%
17,COc1ccc(N2CCN(C(=O)COC(=O)CCOc3ccccc3C)CC2)cc1,-62.5%
18,CCOC(=O)c1nc(NCc2cccc(OC)c2)c2ccccc2n1,-13.5%
19,CN(CCO)c1nc(N)c2c(N)nc3c(c2c1C#N)CC(=O)N3C1CCCC1,-63.5%
20,Cc1nonc1OCCNCCNc1ccc([N+](=O)[O-])c2cccnc12,-52.2%
21,Cc1ccsc1/C=N\NC(=O)c1cc(C(C)(C)C)[nH]n1,-9.77%
22,CC(C(O)c1ccc(O)cc1)N1CCC(Cc2ccccc2)CC1.O=C(O)C(O)C(O)C(=O)O (stereo not drawn),-71.4%
23,Cn1c(CCC(=O)Nc2cc(S(C)(=O)=O)ccc2Cl)nc2cc(S(=O)(=O)N3CCOCC3)ccc21,-25.4%
24,Cc1ccc(NC(=O)CSc2nnc(/N=C/N(C)C)s2)cc1,-7.65%

row,Compound,"hERG current change (%, negative = inhibition) at 10uM"
1,CCOC(=O)N1CCN(Cc2nc3cc(NC(=O)c4cccs4)ccc3n2CC)CC1,-55.3%
2,Cc1c(NC(=O)c2cccs2)c(=O)n(-c2ccccc2)n1C,3.8%
3,O=C1CC(N2CCSCC2)C(=O)N1c1cccc(Br)c1 (stereo not drawn),-3.54%
4,Cc1ccc(CC(=O)Nc2ccc(S(=O)(=O)Nc3nccc(C)n3)cc2)cc1,1.2%
5,O=C(O)/C=C/C(=O)N1CCN(Cc2ccc3c(c2)OCO3)CC1,4.54%
6,NC(=S)N/N=C1\CC(c2ccc3c(c2)OCCO3)Oc2ccc(F)cc21 (stereo not drawn),12.9%
7,COc1ccc(C(CC(=O)O)NC(C)=O)cc1OC (stereo not drawn),10.4%
8,COc1ccc(NC(=O)COC(=O)CCNS(=O)(=O)c2ccc(Cl)cc2)cc1,-23.2%
9,CCOc1ccc(/C=C2/Sc3ccc(C(=O)N4CCOCC4)cc3N(C)C2=O)cc1OC,-18.5%
10,C=CCN(c1ccccc1)S(=O)(=O)c1cccc(C(=O)NC2CCN(Cc3ccccc3)CC2)c1,-65.3%
11,CN(C)CCNC(=O)c1sc2nc(-c3ccccc3)cc(C(F)(F)F)c2c1N,-57.8%
12,COc1ccccc1NC(=O)Cn1nc(-c2ccncc2)nc1SCC(=O)NC1CCCC1,-20.2%
13,CCOC(=O)c1c(CN2CCC(C)CC2)oc2ccc(OC)cc12,-51.2%
14,COc1ccccc1N1CCN(c2ncnc3sc(C)c(-c4ccccc4)c23)CC1,14.2%
15,COc1ccc(-c2coc3cc(OC)cc(O)c3c2=O)cc1,24.5%
16,COc1ccc(/C=N/NC(=O)c2ccc(CN3c4cccc5cccc(c45)S3(=O)=O)cc2)cc1,4.03%
17,COc1ccc(-c2csc(N(CCCN(C)C)C(=O)c3ccccc3C)n2)cc1.Cl,-75.1%
18,NC(=O)[C@@H]1CCCN1Cc1nc(Cc2ccccc2F)no1,7.29%
19,Cc1cccc(NC(=O)c2ccccc2NC(=O)c2ccccc2)n1,-0.693%
20,O=[N+]([O-])c1ccc(C2CN=C(Nc3ccccc3)S2)cc1 (stereo not drawn),-60.2%
21,CCCCCn1c(SCCOCC)nc2c1c(=O)[nH]c(=O)n2C,-46.8%
22,O=C(Nc1cccc(-c2nc3ccccc3[nH]2)c1)c1ccco1,-16.9%
23,Cc1ccccc1C(=O)NC(=S)Nc1ccccc1[N+](=O)[O-],18.1%
24,COc1cc(C(=O)OCC(=O)Nc2ccc(C)cc2)cc(OC)c1OC,28.7%

row,Compound,"hERG current change (%, negative = inhibition) at 10uM"
1,COCc1[nH]nc2c1C(c1ccccc1F)C(C#N)=C(N)O2 (stereo not drawn),11%
2,CN1CCN(c2ncnc3c2cnn3C)CC1,19.5%
3,COCCCNC(=O)CCn1c(=O)c2ccccc2n(CC(=O)Nc2ccccc2C)c1=O,9.98%
4,COc1ccc(/C=C(\NC(=O)c2ccco2)C(=O)NCc2ccco2)cc1,8.89%
5,CCOC(=O)C1CCC2(CC1)C(C#N)=C(N)Oc1n[nH]c(C)c12 (stereo not drawn),-14.2%
6,Cc1ccc(-c2nc3ccc([N+](=O)[O-])cc3[nH]2)cc1,-3.49%
7,CCOC(=O)CNC(=O)CSc1nnc(-c2ccc(OC)cc2)n1CC,10.5%
8,CNc1cc(C)c(C#N)c2nc3ccccc3n12,-8.75%
9,COCCn1c(-c2cccc([N+](=O)[O-])c2)nc2c1c(=O)[nH]c(=O)n2Cc1ccccc1,-84.2%
10,COc1ccc(N2CCN(CCC(O)c3ccc4ccccc4c3)CC2)cc1 (stereo not drawn),-68.3%
11,Cc1ccc(C)c(S(=O)(=O)N2CCCOC2CNC(=O)C(=O)NCc2ccccn2)c1 (stereo not drawn),5.01%
12,Cc1cc(Br)ccc1OCC(=O)N1CCCCCC1,-12.1%
13,Cc1ccc(Nc2cc(C)nc(N3CCOCC3)n2)cc1,6.18%
14,CN1CCN(NC(=O)c2ccc(Cl)c([N+](=O)[O-])c2)CC1,8.74%
15,COc1cc(Cl)cc(CN2CCC(CCC(=O)NC3CC3)CC2)c1OC,-20.8%
16,CCn1nc(C)c(CNC(=O)C2CCC(=O)N(CCc3ccc(Cl)cc3)C2)c1C (stereo not drawn),-21.6%
17,C/C(=N\NC(=O)c1ccncc1)c1cc2ccccc2o1,-20.5%
18,O=C(NCCc1ccccc1)C1CCN(C(=O)Nc2ccccc2)CC1,8.37%
19,Fc1ccc(CNC2CCN(Cc3ccccc3)CC2)cc1,-65.3%
20,COc1ccc(-c2cc(=O)oc3c(C)c(OC(C)C(=O)Nc4ccc(CN5CCOCC5)cc4)ccc23)cc1 (stereo not drawn),-5.78%
21,Cc1ccc(NC(=S)N(CCN2CCOCC2)Cc2ccccc2F)cc1Cl,-12.3%
22,COc1cc(C2Nc3ccccc3C(=O)N2c2ccccc2)c(Br)cc1OCC(=O)O (stereo not drawn),0.108%
23,O=C(c1ccco1)N1CCN(S(=O)(=O)c2ccc(Oc3ccccc3)cc2)CC1,-31.5%
24,O=C(Nn1c(C2CC2)nc2ccccc2c1=O)c1ccco1,-8.14%
